Test results as given in PubChem BioAssay (NCI).
The panel holds about 79,000 compounds, 15% with a hit somewhere; the sample as a whole holds those more often. The source made the active and inactive calls. Cut-off read from the data, not from the text of the source: active = growth inhibition above about 70%; inactive = the rest.

How the values were obtained:
[1] = NCI Yeast Anticancer Drug Screen. Data for the rad52 strain (AID 147);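 note: 0% = growth of vehicle-treated control cultures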; settings: S. cerevisiae rad52 mutant growth inhibition, active compounds read high
In short: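 Screen used a yeast mutant impaired in DNA repair. After compound exposure, growth was measured. Values reflect inhibition compared with vehicle-treated cells.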

[2] = NCI Yeast Anticancer Drug Screen. Data for the wt1 strain (AID 149);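 note: 0% = growth of vehicle-treated wt1 cultures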; settings: S. cerevisiae wt1 strain (SPY 50644) growth inhibition, active compounds read high
In short: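 Compounds are added to wt1 yeast cultures. Growth is then measured. Inhibition is expressed relative to vehicle-treated controls.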

[3] = NCI Yeast Anticancer Drug Screen. Data for the rad50EPP+ strain (AID 151);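 note: 0% = growth of vehicle-treated control cultures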; settings: S. cerevisiae rad50 mutant strain, active compounds read high
In short: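 Exposing the rad50EPP+ strain to each compound, growth was compared with vehicle-only cultures to give inhibition.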

[4] = NCI Yeast Anticancer Drug Screen. Data for the mgt1 strain (AID 153); settings: S. cerevisiae mgt1 mutant growth inhibition, active compounds read high
In short: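 Genetically defined yeast (mgt1) treated with compound; inhibition of growth expressed against vehicle-treated controls.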

[5] = NCI Yeast Anticancer Drug Screen. Data for the rad50 strain (AID 155);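 note: 0% = growth of vehicle-only cultures of the same strain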; settings: S. cerevisiae rad50 strain growth inhibition, active compounds read high
In short: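 Inhibition values express reduced yeast growth in compound-treated cultures relative to vehicle-treated controls.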

[6] = NCI Yeast Anticancer Drug Screen. Data for the mec2-1 strain (AID 157); settings: S. cerevisiae mec2-1 strain, active compounds read high
In short: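 Readout is yeast growth inhibition, normalised to vehicle-treated controls, in the mec2-1 strain exposed to compound.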

[7] = NCI Yeast Anticancer Drug Screen. Data for the rad14 strain (AID 159);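 note: 0% = growth of vehicle-treated control cultures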; settings: S. cerevisiae rad14 strain growth inhibition, active compounds read high
In short: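 A mutant yeast strain defective in DNA damage repair is treated with compound; inhibition of its growth is scored against untreated, vehicle-exposed cultures.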

[8] = NCI Yeast Anticancer Drug Screen. Data for the sgs1 mgt1 strain (AID 161);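 note: 0% = growth of cultures given vehicle only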; settings: S. cerevisiae sgs1 mgt1 strain, active compounds read high
In short: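 Growth of a repair-deficient yeast mutant was monitored after compound treatment and expressed as inhibition relative to vehicle-treated cultures.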

[9] = NCI Yeast Anticancer Drug Screen. Data for the CLN2oe strain (AID 163);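 note: 0% = growth of vehicle-only control cultures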; settings: S. cerevisiae CLN2oe strain, active compounds read high
In short: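 Values reflect how much compound exposure reduced yeast growth, referenced to vehicle-exposed cells. Assay organism is a strain with a defined genetic change affecting cell-cycle control.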

[10] = NCI Yeast Anticancer Drug Screen. Data for the cln2 rad14 strain (AID 165);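 note: 0% = growth equal to vehicle treated cultures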; settings: S. cerevisiae cln2 rad14 strain, active compounds read high
In short: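 Relative to vehicle controls, growth inhibition of compound-treated cln2 rad14 yeast was recorded.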

[11] = NCI Yeast Anticancer Drug Screen. Data for the bub3 strain (AID 167); settings: S. cerevisiae bub3 mutant strain, active compounds read high
In short: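 Steps: expose the mutant yeast strain to compound; grow alongside vehicle-treated cultures; measure growth; express inhibition against the vehicle cultures.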

[12] = at 5.0 µM (retest, dose inferred, filed as 0.5)
[13] = at 50.0 µM (retest, dose inferred, filed as 5.0)

Measured: growth inhibition

C[N+](CCCl)(CCCl)Cc1cccc2cccc([N+](=O)[O-])c12
active: [1]; at 11.0 µM 74% | [1]; at 33.0 µM 92% | [1]; at 100.0 µM 94% | [3]; at 11.0 µM 80% | [3]; at 33.0 µM 95% | [3]; at 100.0 µM 96% | [5]; at 33.0 µM 90% | [5]; [13] 85% | [5]; at 50.0 µM 80.1% | [5]; at 100.0 µM 94% | [6]; at 100.0 µM 77% | [7]; at 33.0 µM 88% | [7]; at 100.0 µM 89% | [10]; [13] 78% | [10]; at 50.0 µM 74.5%
inactive: [1]; at 1.2 µM 31% | [1]; at 3.7 µM 47% | [2]; at 1.2 µM 31% | [2]; at 3.7 µM 9% | [2]; at 11.0 µM 31% | [2]; at 33.0 µM 28% | [2]; at 100.0 µM 39% | [3]; at 1.2 µM 20% | [3]; at 3.7 µM 35% | [4]; at 1.2 µM 3% | [4]; at 3.7 µM 6% | [4]; at 11.0 µM -15% | [4]; at 33.0 µM -5% | [4]; at 100.0 µM 9% | [5]; at 1.2 µM 26% | [5]; at 3.7 µM 44% | [5]; [12] 37% | [5]; at 11.0 µM 67% | [6]; at 1.2 µM -4% | [6]; at 3.7 µM 10% | [6]; [12] 1% | [6]; at 11.0 µM 10% | [6]; at 33.0 µM 44% | [6]; [13] 56% | [6]; at 50.0 µM 47% | [7]; at 1.2 µM -9% | [7]; at 3.7 µM -1% | [7]; at 11.0 µM 32% | [8]; [12] 15% | [8]; [13] 44% | [8]; at 50.0 µM 39.2% | [9]; at 1.2 µM -8% | [9]; at 3.7 µM -10% | [9]; at 11.0 µM -17% | [9]; at 33.0 µM -13% | [9]; at 100.0 µM -6% | [10]; [12] 17% | [11]; at 1.2 µM -20% | [11]; at 3.7 µM -26% | [11]; [12] 9% | [11]; at 11.0 µM -22% | [11]; at 33.0 µM -10% | [11]; [13] 45% | [11]; at 50.0 µM 0.4% | [11]; at 100.0 µM 3%
